Data as given in PubChem BioAssay AID1814 (Broad Institute, 2009).
In all, about 300,000 compounds went through this assay and about 22,000 (7.3%) were called active. Another 2% or so got no clear call; they are omitted. Many of the other results were omitted from the sample, so actives are more common in it than they were. A number with no mark means an inactive call. No stated cut-off is given here; in the data, active means activity score below about -60%; inconclusive means mostly about -28% to -61%; inactive means positive scores.

assay: Activators working through SNCA 5'UTR binding (MLPCN) (AID 1814); settings: alpha-synuclein 5'UTR reporter, activators screen; hits give low values; tested at 7.5 µM

| SMILES | activity score |
| --- | --- |
| c1ccc(-c2cc(-c3ccccc3)[nH]n2)cc1 | -106% (active) |
| Cc1ccnc(NC(=O)c2ccc(Cl)c([N+](=O)[O-])c2)c1 | -78.7% (active) |
| O=C(Nc1cc(C(F)(F)F)ccc1Cl)c1cc2nc3c(c(C(F)(F)F)n2n1)CCCC3 | -243% (active) |
| CC(=O)Nc1cccc(C(=O)OCC(=O)NCc2cc(C)c(O)c(C)c2)c1 | -62.5% (active) |
| COc1ccc(NC(=O)Nc2cccc3cccnc23)cc1 | -211% (active) |
| Cc1nc2sc(C(=O)c3ccccc3)c(N)c2c2c1CCCC2 | -156% (active) |
| C/C(=N\NC(=O)c1nc(C)cc(C)n1)c1ccccc1 | -137% (active) |
| CCOc1ccccc1NC(=O)Cn1nnc(C(=O)NCc2cccs2)c1N | 84.9% |
| CCNC(=O)CSc1nc(-c2ccccc2)cs1 | -105% (active) |
| N#C/C=C\Oc1ccc(Cl)cc1N | -166% (active) |
| Nc1cc(N)nc(SCc2cccc(F)c2)n1 | -147% (active) |
| CC1(C)C2CC=C(/C=N/NC(=O)c3ccc(Cl)cc3)C1C2 (stereo not drawn) | -63.4% (active) |
| Cc1cccc(NC(=O)c2cccc(C(F)(F)F)c2)c1 | -71.9% (active) |
| COc1ccc(-n2cnc3cc(NCc4ccco4)ccc32)cc1 | -126% (active) |
| Cc1ccc(NC(=O)Nc2cccnc2)cc1 | -97.5% (active) |
| Cc1ccc(F)c(NC(=O)CCc2ccccc2)c1 | -92.3% (active) |
| COc1cc(OC)cc(C(=O)Nc2ccc(-c3nc4ccccc4o3)c(O)c2)c1 | -61.8% (active) |
| Oc1ccc(-c2cccc(-c3ccc(O)cc3)c2)cc1 | -135% (active) |
| CCOC(=O)C1(Cc2ccccc2C(F)(F)F)CCN(C(=O)c2cc(C)n(C)n2)CC1 | -117% (active) |
| CC(=O)c1ccc(NC(=O)CSC(=S)N2CCCC2)cc1 | -76.2% (active) |
| Cc1ccc(CN2C(=O)N/C(=C/c3cc(C)n(-c4ccccn4)c3C)C2=O)cc1 | -88.6% (active) |
| CCc1nnc(NC(=O)/C=C/c2ccc(C)o2)s1 | -74.1% (active) |
| COc1ccc(NC(=O)Nc2ccc3nsnc3c2)cc1 | -138% (active) |
| COC(=O)CCNc1ccc2c(c1)OCCO2 | -62.2% (active) |
| O=[N+]([O-])c1ccc2c(c1)C(O)n1nc(-c3ccccc3)nc1S2 (stereo not drawn) | -63.3% (active) |
| Cc1nnc(N/N=C/c2ccccn2)[nH]c1=O | 117% |
| CC(=O)c1cccc(NC(=O)Nc2ccc(C)cc2)c1 | -144% (active) |
| Cc1nn(-c2ccccc2)c(C)c1NC(=O)CCl | -101% (active) |
